Screening data from PubChem BioAssay.
Shown are actives, neighbours in structure and some others; about 5.4% of the full set was active somewhere.
FMDV antiviral: antivirals against foot and mouth disease virus; FMDV antiviral cell-based qHTS; Potency, µM (titrated, usually from 57.9 µM), actives largely listed as inhibitors; actives 1.2% (n = 410,000); AID 1159524; calls by dose curve; tested in HEK293T cells; also: read-out not given here; nearly all actives have a fitted effect of over 45% in size
VACV mCherry inh: inhibitors of vaccinia virus infection (mCherry reporter signal); AID 720579; Vaccinia virus mCherry reporter infection, fluorescence; actives 0.63% (n = 310,000); Potency, µM (titrated, usually from 36.5 µM), actives largely listed as inhibitors; calls by dose curve; tested in A549 cells; also: nearly all actives have a fitted effect of over 35% in size
Marburg entry inh: inhibitors of Marburg virus binding or cell entry; Marburg virus pseudotyped entry inhibition, cell reporter; Potency, µM (top dose mostly 37.8 µM), most hits filed as inhibitors; actives 1.8% (n = 300,000); AID 540276; calls by dose curve; tested in HEK293 cells
LASV entry inh: Lassa virus entry inhibition. Potency, µM (highest dose often 37.9 µM), most hits filed as inhibitors. actives 1.2% (n = 300,000). Lassa virus pseudotype entry inhibition, cell reporter; calls by dose curve; tested in HEK293 cells; also: nearly all actives have a fitted effect of over 50% in size
VACV Venus inh: vaccinia inhibition (Venus reporter). Potency, µM (titrated, usually from 36.5 µM), most hits filed as inhibitors. Vaccinia virus Venus reporter expression, fluorescence. actives 0.46% (n = 330,000). AID 720580; calls by dose curve; tested in A549 cells; also: nearly all actives have a fitted effect of over 30% in size
Sm TGR block: inhibitors of Schistosoma mansoni thioredoxin glutathione reductase. Q962Y6. purified TGR, DTNB reduction, TNB absorbance 405 nm. Potency, µM (doses to about 114 µM), actives largely listed as inhibitors. actives 3% (n = 360,000); active = well fitted inhibition curve with a large enough effect; inconclusive = small, poorly fitted or top-dose-only effect; inactive = no such curve, though single readings can be large or run the other way; also: nearly all actives have a fitted effect of over 60% in size
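TGR 20 nM + NADPH 100 uM (dispensed conc.), cpd preinc 15 min RT; start with NADPH (500 uM addition) then DTNB (15 mM addition). Kinetic TNB absorbance, 405 nm filter. Four-parameter Hill fit across titration.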
Hits are given with their value; – = inactive; ? = inconclusive; · = no result shown.

SMILES | FMDV antiviral | VACV mCherry inh | Marburg entry inh | LASV entry inh | VACV Venus inh | Sm TGR block
Cc1cc(C)c(NC(=S)NC(=O)c2ccc(-c3ccccc3)cc2)c(C)c1 | ? | – | ? | 8.91µM | – | –
CC1Sc2ccc(S(=O)(=O)CCC(=O)N(C)Cc3ccco3)cc2NC1=O (stereo unspecified) | – | · | · | · | · | ?
CCOC(=O)Cc1c(C)nc2c(-c3cccc(Br)c3)c[nH]n2c1=O | – | – | ? | 16µM | – | –
CC(C)C[C@@H](CN=[N+]=[N-])N1CCN(CCc2ccccc2)CCC1=O | · | – | · | · | – | ·
O=C(CCC1N=C2c3ccccc3N=C(SCc3ccc(F)cc3)N2C1=O)NCCc1ccccc1 (stereo unspecified) | ? | – | · | – | – | –
CCOC(=O)N1CCN(C(=O)c2ccc(CS(=O)Cc3ccc(C)cc3)o2)CC1 (stereo unspecified) | – | · | · | · | · | 39.8µM
COCc1c(C(=O)N2CCC(N(C)C)C2)cnn1-c1ncc2c(n1)-c1ccccc1CCC2 (stereo unspecified) | – | – | · | · | – | ·
CC1(OC(=O)C2CCCC2)C(=O)C=C2C=C(c3ccsc3)N(CCCCO)C=C2C1=O (stereo unspecified) | – | – | ? | · | – | –
O=C1C=C(c2cc(F)ccc2F)C[C@@H](c2ccc(Cl)cc2)C1 | – | ? | · | · | – | –
COc1cc2ncn(-c3cc(OC(C)c4ccccc4Cl)c(C(N)=O)s3)c2cc1OC (stereo unspecified) | · | · | · | 2.5µM | · | ·
COc1cc2ncn(-c3cc(OCc4ccccc4C(F)(F)F)c(C(=O)N(C)C)s3)c2cc1OC | · | · | · | – | · | ·
O=C(/C=C/c1ccccc1[N+](=O)[O-])Oc1ccccc1 | · | · | · | · | · | –
COc1ccc(CC(=O)Nc2ccc(-c3nc4ccccc4s3)c(C)c2)cc1OC | – | – | · | ? | – | –
CCOc1cc(C(=O)Nc2ccc(-c3nc4ncccc4o3)cc2C)cc(OCC)c1OCC | – | – | – | – | – | –
O=C1/C(=C\c2ccc(Cl)c(Cl)c2)CN(C(=O)CCN2CCOCC2)C/C1=C/c1ccc(Cl)c(Cl)c1 | 3.16µM | ? | ? | ? | 11.2µM | ·
CC(NC(=O)c1cnc2n(c1=O)CCS2)c1ccccc1 (stereo unspecified) | – | – | – | – | – | –
C=CCN1C(=O)/C(=C/c2cccs2)C(=O)NC1=S | – | – | ? | – | – | 10µM
COc1ccc(CCNc2cc(C)nc3c(-c4ccccc4OC)cnn23)cc1OC | – | – | 11.2µM | – | – | –
COc1ccccc1-c1nn2c(=O)cc(CN3CCN(C(=O)/C=C/c4ccccc4)CC3)nc2s1 | – | ? | · | ? | – | –
CCOc1cc(C2c3c(-c4ccccc4)n[nH]c3C(=O)N2c2ccc(C(=O)O)cc2)ccc1O (stereo unspecified) | – | · | · | · | · | 25µM
O=C(CSCC(=O)N1CCOCC1)Nc1nc(-c2ccc3c(c2)OCO3)cs1 | – | ? | · | · | 8.9µM | –
C=CCn1c(NCCc2ccccc2)nc2c1c(=O)n(C)c(=O)n2C | 25µM | ? | ? | ? | ? | –
O=c1[nH]c(CCl)nc2cc(-c3ccc(F)cc3)sc12 | – | – | ? | ? | – | 11.2µM
CCCNC(=O)c1cc(-c2ccc(OC)cc2)on1 | – | · | 10.3µM | ? | · | –
O=C(O)CSC1CC(=O)N(c2cccc(Cl)c2)C1=O (stereo unspecified) | – | · | – | – | · | ?
SMILES | FMDV antiviral | VACV mCherry inh | Marburg entry inh | LASV entry inh | VACV Venus inh | Sm TGR block
Cc1cc2oc(C(=O)Nc3sc4c(c3C(=O)NCC3CCCO3)CCCC4)cc(=O)c2cc1C (stereo unspecified) | – | – | – | – | – | –
COc1ccc(-c2oc3ncnc(N)c3c2-c2ccc(NC(=O)Nc3cc(C(F)(F)F)ccc3F)cc2)cc1 | · | · | · | 11µM | · | ·
O=C(NCCc1ccccc1)C(=O)NCC(c1cccs1)S(=O)(=O)c1cccs1 (stereo unspecified) | – | – | · | – | – | ?
O=[N+]([O-])c1ccc(Sc2cccc3cccnc23)c([N+](=O)[O-])c1 | ? | · | · | · | · | –
CN(C)C(=O)CN1CCN(C(=O)CCl)CC1 | – | · | · | · | · | 45µM
CCN(N=O)c1ccc(C=C2C=Cc3ccccc32)cc1 | – | – | ? | 3.98µM | – | ·
COc1cc(/C=C/[N+](=O)[O-])ccc1O | ? | – | – | – | – | 35µM
CCCCCN1N=C(C)CC1=O | – | – | – | 2µM | – | –
CCN(c1ccccc1)S(=O)(=O)c1ccc(C(=O)N2CCN(c3ccccc3)CC2)cc1 | – | – | ? | 7.94µM | – | ·
CCOC(=O)C1CCCN(C(=O)c2ccc(CNS(=O)(=O)c3ccc(C)cc3)cc2)C1 (stereo unspecified) | – | · | · | · | · | –
O=c1[nH]c2ccccc2n1C1CCN(C(CCc2ccccc2)c2nnnn2-c2ccc3c(c2)OCCO3)CC1 (stereo unspecified) | 25.1µM | ? | · | · | ? | ·
COc1ccc(CN2CCCC(c3nc(-c4ccncc4)ncc3-c3ccccc3C)C2)c(OC)c1 (stereo unspecified) | – | – | · | · | – | ·
CN(C)CCO/N=C(\c1ccc(Br)cc1)c1cccnc1 | – | – | – | ? | – | ·
Cc1cccc(NC(=S)/N=C(\N)Nc2nc(C)c3ccc(C)cc3n2)c1 | – | ? | 11µM | ? | ? | –
CC(=O)Nc1ccc(Nc2nc(Cl)nc(Nc3ccc(NC(C)=O)cc3)n2)cc1 | – | – | ? | – | – | 35.5µM
COc1ccc(C(=O)NCCc2sc(-c3cccc(F)c3)nc2C)cc1 | – | – | · | – | – | –
CC(C)(C)c1ccc(O[C@@H]2[C@H](O)CO[C@H]2/C=C/C#Cc2ccccc2)cc1 | · | · | – | · | · | ·
CCOc1ccc2[nH]c(=O)c(C(c3nnnn3C3CCCCC3)N3CCN(C)CC3)cc2c1 (stereo unspecified) | – | · | – | – | · | ?
CNC(=S)N(Cc1ccco1)Cc1cc2cc3c(cc2[nH]c1=O)OCCO3 | – | – | – | – | – | 14µM
O=C(/C=C/c1ccco1)NC(=S)NNC(=O)c1ccco1 | · | – | – | – | – | 40µM
Oc1ccc2ccccc2c1N=Nc1ccccn1 | ? | · | ? | 8.9µM | – | –
CCCCCCNC(=O)N[C@H](C(=O)NCCC[C@H]1CN2C(=NC[C@H]2C)N1CCC(c1ccccc1)c1ccccc1)C(C)O (stereo partly specified) | · | · | · | · | · | 0.5µM
Cc1ccc(CNc2nc(C)c(-c3ccn(CCN4CCOCC4)n3)s2)o1 | – | – | · | · | – | ·
